The text below walks through data of PubChem BioAssay.

The structures appear in SMILES notation. Where “and” joins values, the source holds several entries; their conditions need not be identical. Equal values may be shown once. Records with an inconclusive call do not appear. Calls of active or inactive are those of the source. Unless noted, no cut-off is given here; in the data, nearly all actives have AC50 up to about 30 µM.

The nature of experiment [1]: growth inhibition of DIPG glioma cells, dose response, cell-based, SU-DIPG-XIII, MIPE4.0, CellTiter-Glo, qHTS (AID 1347061; cut-off not given, nearly all actives have AC50 up to about 37 µM;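 note: cells exposed to compound for 48 hours before readout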). The note with it: SU-DIPG-XIII viability, CellTiter-Glo ATP luminescence. A general note: In ATP-based viability assays light output follows the ATP content of the culture.
The nature of experiment [2]: growth inhibition of DIPG glioma cells, dose response, cell-based, JHH-DIPG-1, MIPE4.0, CellTiter-Glo, qHTS (AID 1347062; cut-off not given, nearly all actives have AC50 up to about 27 µM;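 for AC50: cells exposed to compound for two days before readout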). To be noted: JHH-DIPG-1 viability, CellTiter-Glo ATP luminescence.
Experiment [3] in a line: growth inhibition of DIPG glioma cells, dose response, cell-based, SU-DIPG-IV, MIPE4.0, CellTiter-Glo, qHTS (AID 1347063).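 Note: compound exposure lasted 48 hours before the viability readout.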 To be noted: SU-DIPG-IV viability, CellTiter-Glo ATP luminescence.
Experiment [4] can be described thus: SU-DIPG-VI glioma cell viability, MIPE4.0 library, CellTiter-Glo luminescence, qHTS (AID 1347066).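 Note: cells exposed to compound for 48 hours before readout.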 The note with it: CellTiter-Glo ATP luminescence.
The nature of experiment [5]: SU-DIPG-XXV glioma cell viability, MIPE5.0 library, qHTS (AID 1347068; cut-off not given, nearly all actives have IC50 up to about 30 µM;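 for IC50: cells exposed to compound for 48 hours before viability readout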). In general terms: In qHTS, concentration-response curves come from the screen itself.
The nature of experiment [6]: JHH-DIPG-1 glioma cell viability, MIPE5.0 library, CellTiter-Glo luminescence, qHTS (AID 1347067; cut-off not given, nearly all actives have AC50 up to about 26 µM;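 note: cells exposed to compound for 48 hours before readout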). The note with it: JHH-DIPG-1 glioma viability, CellTiter-Glo ATP luminescence.
The nature of experiment [7]: sensitizers of A549 cells to miR-34 induction, primary screen, imaging, A549 dox-inducible miR-34, nuclei and caspase counts (AID 1347080;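 active = compounds whose cell count with miR-34 switched on is under 0.7 times the count with it off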). The note with it: A549 miR-34 inducible, Hoechst nuclei count, 48 h.
Experiment [8] in a line: survival rescue of mitochondrial mutant cells in low glucose, primary screen, MELAS cybrids, Rieske KO mouse fibroblasts, CellTiter-Glo (AID 1508586;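 active = mean z-score across replicates of 1.96 or higher in either the MELAS or the Rieske mutant cell line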;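 note: z relative to plate mean and SD of compound and empty wells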).
A short description of experiment [9]: modifiers of HSF1 nuclear foci, imaging, Selleck Cancer Library (AID 1347162; in the data active = plate-normalised HSF1 focus index below about 0.46). To be noted: human cells, at 10 µM; SSMD: measured here: HSF1 foci SSMD mean; cell count: measured here: cell number; plate-normalised HSF1 focus index: stronger effect = lower value.
The nature of experiment [10]: viability loss in pontine glioma line – cell-based, SU-DIPG-XXV, MIPE5.0, CellTiter-Glo, qHTS, dose response (AID 1347065; cut-off not given, nearly all actives have AC50 up to about 26 µM;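 note: cells exposed to compound for 48 hours before ATP readout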). To be noted: CellTiter-Glo ATP luminescence.
Experiment [11] is described as follows: growth inhibition of DIPG glioma cells, dose response, cell-based, SU-DIPG-XIII, MIPE5.0, CellTiter-Glo, qHTS (AID 1347064; cut-off not given, nearly all actives have AC50 up to about 23 µM;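 note: cells exposed to compound for 48 hours before the viability read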). The note with it: SU-DIPG-XIII viability, CellTiter-Glo ATP luminescence.
The mark [12] stands for this setting: stronger effect = lower value, cell number ratio, induced over uninduced.
[13] abbreviates: measured here: relative caspase fold change +Dox/-Dox.
The mark [14] stands for this setting: measured here: total cells with miR-34 induction, stronger effect = lower value.
Setting [15] is: measured here: total cells without miR-34 induction.
The mark [16] stands for this setting: MELAS cybrid survival, CellTiter-Glo 48 h, stronger effect = higher value.
Where [17] appears, read: Rieske KO mouse fibroblast survival, CellTiter-Glo 72 h.

As for `CCn1c(C(=O)N(C2CC2)C2CC2)cc2c3c(ncn3C)c(Nc3cc(C)n(C)n3)nc21`, the compound was called inactive in experiment [1], in experiment [2], in [3], in experiment [4] and in experiment [5].

With `C[C@]12C=CC(=O)N[C@@H]1CC[C@@H]1[C@@H]2CC[C@]2(C)[C@@H](C(=O)Nc3cc(C(F)(F)F)ccc3C(F)(F)F)CC[C@@H]12`, the result in [1], in [2] and in [3] was inactive.

For `CNC(=O)CN1CCC(Oc2cc3c(Nc4cccc(Cl)c4F)ncnc3cc2OC)CC1`, the outcome in experiment [1], in experiment [2], in [3], in [4], in experiment [6] and in experiment [5] was inactive. The values for the fold change in experiment [7] (setting [12]) and in [7] (setting [13]) were 0.965 (inactive) and 1.05, respectively. The figures for the cell count in experiment [7] (setting [14]) and in experiment [7] (setting [15]) were 5230 and 5420, respectively. In addition, the values for the z-score in experiment [8] (setting [16]) and in experiment [8] (setting [17]) were -0.464 (inactive) and -0.429, respectively.

For `NC(N)=Nc1nc(CSCCC(N)=NS(N)(=O)=O)cs1`, the call in [1], in [2], in experiment [3] and in [4] was inactive. For the same compound, the fold change was 0.921 (inactive) and 0.901 (inactive) and 0.846 (inactive) in experiment [7] (setting [12]); 1.73 and 0.639 and 1.03 in [7] (setting [13]). For the same compound, the cell count was 9300 and 8340 and 7700 in experiment [7] (setting [14]); 10100 and 9260 and 9100 in [7] (setting [15]). In addition, the z-score in [8] (setting [16]) is 0.605 (inactive) and -0.262 (inactive); in [8] (setting [17]), -0.158 and 0.443.

In the case of `CC(C(C)N1CC(=O)NC(=O)C1)N1CC(=O)NC(=O)C1` (stereo not drawn), the call in experiment [1], in [2], in experiment [3], in experiment [4], in [6] and in experiment [5] was inactive.

Consider `O=C(NNC(=O)c1ccc(CNS(=O)(=O)c2ccc(F)c(Cl)c2)cc1)c1ccccc1`, for which the compound was classed as inactive in [1], in experiment [2], in experiment [3] and in experiment [4].

Turning to `O=C(O)C(O)Cc1ccc(O)c(O)c1` (stereo not drawn), the result in experiment [1], in [2], in [3], in experiment [4] and in experiment [5] was inactive. Further, the figures for the fold change in experiment [7] (setting [12]) and in [7] (setting [13]) were 0.928 (inactive) and 0.6, respectively. The values for the cell count in [7] (setting [14]) and in experiment [7] (setting [15]) were 9530 and 10300, respectively. Besides, the z-score in [8] (setting [16]) was -0.385 (inactive); in experiment [8] (setting [17]), 0.0393.

Regarding `CC[C@H]1OC(=O)[C@H](C)[C@@H](O[C@H]2C[C@@](C)(OC)[C@@H](O)[C@H](C)O2)[C@H](C)[C@@H](O[C@@H]2O[C@@H](C)C[C@H](N(C)C)[C@H]2O)[C@](C)(O)C[C@@H](C)C(=O)[C@H](C)[C@@H](O)[C@]1(C)O`, the call in experiment [1], in [2], in experiment [3] and in [4] was inactive.

In the case of `C/C=C1\C2C=C(C)CC1(N)c1ccc(=O)[nH]c1C2` (stereo not drawn), the compound was called inactive in experiment [1], in experiment [2], in experiment [3] and in [4]. Also, the fold change is 1.01 (inactive) in [7] (setting [12]) and 0.681 in [7] (setting [13]). In addition, the cell count in experiment [7] (setting [14]) was 4140; in [7] (setting [15]), 4110.

`CN(N=O)C(=O)N[C@H]1C(O)OC(CO)[C@@H](O)[C@@H]1O` (stereo partly drawn): the compound was called inactive in [1], in experiment [2], in [3] and in [4].

As for `CCCCn1c(=O)n(Cc2ccccc2F)c(=O)c2[nH]c(Cc3ccc(NC(C)=O)cc3)nc21`, the compound was classed as inactive in [1], in experiment [2], in experiment [4], in [6] and in experiment [5]. Further, in [9], the SSMD stood at 3.98. The compound further came in with a cell count in [9] of 6960. Also, the plate-normalised HSF1 focus index in [9] was 1.24 (inactive).

Regarding `O=C(N[C@@H](c1ccccc1)[C@@H]1CCCCN1)c1cccc(C(F)(F)F)c1Cl`, the call in experiment [1], in experiment [2], in experiment [4] and in experiment [5] was inactive. The AC50 (usually the concentration at which the activity in the assay is half-maximal) in experiment [10] is 20.9 µM (active).

For `NC(=O)c1noc([C@H](CCCC2CCCCC2)CC(=O)NO)n1`, the result in experiment [1], in experiment [4], in experiment [6] and in experiment [5] was inactive. In [2], the AC50 was 23.5 µM (active).

Take `CCCCc1ccc(NS(=O)(=O)c2ccc(C)c(C(=O)N3CCN(c4cccc(C)c4C)CC3)c2)cc1`: the compound was called inactive in [1] and in experiment [2]. Besides, the half-maximal activity concentration (AC50) in experiment [4] is 23.5 µM (active).

As to `COc1ccc2c(Oc3ccc(NC(=O)c4c(C)n(CC(C)(C)O)n(-c5ccccc5)c4=O)nc3)ccnc2c1`, the outcome in experiment [1], in [2] and in experiment [4] was inactive. Also, the AC50 in experiment [10] is 13.2 µM (active). Moreover, the values for the fold change in experiment [7] (setting [12]) and in experiment [7] (setting [13]) were 0.842 (inactive) and 0.917, respectively. The values for the cell count in experiment [7] (setting [14]) and in experiment [7] (setting [15]) were 7640 and 9080, respectively. Besides, the z-score in experiment [8] (setting [16]) was -0.36 (inactive); in experiment [8] (setting [17]), 1.01.

Consider `OC[C@H](Cc1ccccc1)Nc1nc(Oc2ccc3c(c2)CCC3)nc2c1ncn2Cc1ccc(-c2ccccc2)cc1`, for which the compound was called inactive in [1], in experiment [2], in experiment [4] and in [5].

In the case of `CC(C)(Cc1ccc2ccccc2c1)NC[C@@H](O)COc1cccc(Cl)c1C#N`, the compound was called inactive in experiment [1] and in [2]. The AC50 in experiment [11] is 8.33 µM (active); in experiment [10] it was 10.5 µM (active); in experiment [6] it was 10.5 µM (active). Moreover, the IC50 – broadly, the concentration at which inhibition is half-maximal – in experiment [5] was 13.2 µM (active).
